# Measured values from PubChem BioAssay.
# The source made the active and inactive calls.
# Tests used:
# [1] = anti-His antibody binders, primary screen, artefact control for SMM control protein annotation, biochemical, small-molecule microarray, 635 nm fluorescence (AID 1128); details: anti-His Alexa647 antibody binding, higher = more signal;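 also: score merges feature fluorescence with signal-to-noise for each printed compound spot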
# [2] = system: Human papillomavirus type 1a E7 protein (residues 1-88); assay: HPV1a E7 small-molecule binders, primary screen, biochemical, small-molecule microarray, residues 1-88, 635 nm (AID 1129); details: small-molecule microarray binding, fluorescence 635 nm; higher = more signal
# [3] = biological target: Focal adhesion kinase 1 (Homo sapiens) (UniProt Q05397); assay: small-molecule microarray binders of FAK, primary screen, biochemical, 635/667 nm fluorescence, BSA, DTT (AID 1130); details: PTK2 binding, 635 nm fluorescence, higher = more signal;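 also: composite of spot emission at 667 nm and signal to noise over triplicate slides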
# Focal adhesion kinase 1 (Homo sapiens), sequence (Q05397 whole entry, looked up): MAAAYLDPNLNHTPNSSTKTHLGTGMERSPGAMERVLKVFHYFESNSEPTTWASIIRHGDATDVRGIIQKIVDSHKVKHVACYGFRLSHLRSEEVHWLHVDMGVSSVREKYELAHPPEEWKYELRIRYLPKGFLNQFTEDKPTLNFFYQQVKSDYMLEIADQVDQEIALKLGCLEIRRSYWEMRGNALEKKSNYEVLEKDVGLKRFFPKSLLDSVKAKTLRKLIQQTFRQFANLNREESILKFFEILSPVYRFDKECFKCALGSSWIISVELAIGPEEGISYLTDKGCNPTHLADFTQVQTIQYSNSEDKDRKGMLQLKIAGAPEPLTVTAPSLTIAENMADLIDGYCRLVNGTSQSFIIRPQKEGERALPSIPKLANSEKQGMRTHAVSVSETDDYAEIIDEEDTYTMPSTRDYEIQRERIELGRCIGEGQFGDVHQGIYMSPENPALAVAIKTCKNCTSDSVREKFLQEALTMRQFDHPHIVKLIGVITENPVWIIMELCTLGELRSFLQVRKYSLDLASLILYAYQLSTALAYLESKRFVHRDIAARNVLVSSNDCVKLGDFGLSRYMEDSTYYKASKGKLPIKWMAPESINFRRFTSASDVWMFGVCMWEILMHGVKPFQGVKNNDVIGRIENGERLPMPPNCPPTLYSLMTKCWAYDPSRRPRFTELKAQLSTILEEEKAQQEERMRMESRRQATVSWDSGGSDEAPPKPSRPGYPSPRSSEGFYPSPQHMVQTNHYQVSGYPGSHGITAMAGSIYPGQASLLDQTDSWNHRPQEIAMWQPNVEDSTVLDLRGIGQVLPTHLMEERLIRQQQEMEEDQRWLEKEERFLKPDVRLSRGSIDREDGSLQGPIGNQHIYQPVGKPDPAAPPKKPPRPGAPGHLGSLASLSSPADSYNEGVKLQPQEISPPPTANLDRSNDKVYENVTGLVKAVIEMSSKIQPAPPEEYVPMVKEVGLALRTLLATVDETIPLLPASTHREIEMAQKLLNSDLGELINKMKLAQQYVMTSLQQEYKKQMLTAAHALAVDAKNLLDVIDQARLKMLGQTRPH
# [4] = system: Fibrinogen (Alexa647-labelled); assay: fibrinogen binders on compound microarrays, profiling panel, artefact control for SMM control-protein annotation, biochemical, small-molecule microarray, 635/667 nm fluorescence (AID 1131); details: fibrinogen-A647 binding fluorescence, higher = more signal;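 also: z-score merges 667 nm fluorescence with per-spot signal-to-noise over triplicate slides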
# [5] = biological target: Follistatin (Homo sapiens) (UniProt P19883); assay: follistatin binders on small-molecule microarrays, primary screen, biochemical, small-molecule microarray, 635/667 nm fluorescence (AID 1132); details: FST binding, 635 nm fluorescence, higher = more signal
# Follistatin (Homo sapiens), sequence (P19883 whole entry, looked up): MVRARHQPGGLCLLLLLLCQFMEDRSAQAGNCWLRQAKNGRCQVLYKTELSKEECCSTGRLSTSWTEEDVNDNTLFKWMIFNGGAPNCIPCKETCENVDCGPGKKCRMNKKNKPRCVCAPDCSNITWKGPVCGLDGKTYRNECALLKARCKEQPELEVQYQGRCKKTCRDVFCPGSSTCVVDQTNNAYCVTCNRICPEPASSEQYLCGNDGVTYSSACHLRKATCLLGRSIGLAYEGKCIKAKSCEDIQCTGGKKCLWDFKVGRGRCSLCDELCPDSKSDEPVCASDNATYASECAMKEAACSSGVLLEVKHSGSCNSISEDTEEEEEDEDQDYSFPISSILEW
# [6] = biological target: Fibroblast growth factor 2 (Homo sapiens) (UniProt P09038); assay: FGF2 binders on small-molecule microarrays, primary screen, biochemical, small-molecule microarray, 635/667 nm fluorescence (AID 1133); details: small-molecule microarray binding, FGF2, fluorescence 635/667; higher = more signal
# Fibroblast growth factor 2 (Homo sapiens), sequence (P09038 whole entry, looked up): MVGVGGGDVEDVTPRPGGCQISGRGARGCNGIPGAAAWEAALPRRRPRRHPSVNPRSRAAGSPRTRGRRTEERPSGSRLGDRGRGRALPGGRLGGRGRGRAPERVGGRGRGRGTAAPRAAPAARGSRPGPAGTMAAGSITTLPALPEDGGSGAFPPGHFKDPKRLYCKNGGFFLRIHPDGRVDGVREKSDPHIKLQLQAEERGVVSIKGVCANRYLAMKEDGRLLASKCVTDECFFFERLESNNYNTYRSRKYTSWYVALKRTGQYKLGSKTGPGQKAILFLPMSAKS
# [7] = mitochondrial membrane potential change in A549 cells, profiling panel, cell-based, JC-1 fluorescence, basal, 24 h, 100 nL (AID 1138); details: higher = more signal;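 also: A549 lung adenocarcinoma cells under basal conditions with no added stimulus; test concentration not given here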
# Lefty1 = Lefty1 binders on small-molecule microarrays, primary screen, biochemical, small-molecule microarray, 635/667 nm fluorescence (AID 1139); details: small-molecule microarray binding, fluorescence 635/667; higher = more signal
# [8] = system: wheat germ agglutinin (Triticum aestivum), Alexa647-labelled; assay: wheat germ agglutinin binders on compound microarrays, profiling panel, artefact control for SMM control-protein annotation, biochemical, small-molecule microarray, 635/667 nm fluorescence (AID 1140); details: WGA-A647 binding, 635 nm fluorescence, higher = more signal;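 also: score merges 667 nm feature emission with signal to noise over triplicate slides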
# [9] = biological target: Luciferin 4-monooxygenase (Photinus pyralis) (UniProt P08659); assay: firefly luciferase enzyme inhibitors, primary screen, biochemical, luminescence, purified enzyme, 2006 set (AID 1141); details: SteadyGlo luminescence, 30 min, higher = more signal, called active from +8 up or from −8 down;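 also: cell-free assay with purified firefly luciferase at 100 ng per well in PBS; test concentration not given here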
# Luciferin 4-monooxygenase (Photinus pyralis), sequence (P08659 whole entry, looked up): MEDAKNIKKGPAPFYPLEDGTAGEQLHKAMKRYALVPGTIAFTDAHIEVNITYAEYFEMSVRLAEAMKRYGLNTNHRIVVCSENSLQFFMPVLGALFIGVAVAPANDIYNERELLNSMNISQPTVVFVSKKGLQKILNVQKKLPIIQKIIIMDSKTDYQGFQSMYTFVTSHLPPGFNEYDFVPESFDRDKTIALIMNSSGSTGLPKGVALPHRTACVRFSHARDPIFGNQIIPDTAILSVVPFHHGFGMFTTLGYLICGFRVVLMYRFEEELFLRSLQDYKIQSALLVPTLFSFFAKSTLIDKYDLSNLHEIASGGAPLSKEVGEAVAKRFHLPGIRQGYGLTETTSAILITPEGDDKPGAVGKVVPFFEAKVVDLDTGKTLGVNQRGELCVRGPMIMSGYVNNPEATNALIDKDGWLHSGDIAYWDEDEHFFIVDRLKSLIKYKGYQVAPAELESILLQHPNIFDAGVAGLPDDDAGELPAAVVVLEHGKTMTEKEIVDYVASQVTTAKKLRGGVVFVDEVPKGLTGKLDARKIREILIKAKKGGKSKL
Compound,composite z-score [1],composite z-score [2],composite z-score [3],composite z-score [4],composite z-score [5],composite z-score [6],z-score [7],composite z-score (Lefty1),composite z-score [8],z-score [9]
CC(=O)NCCCC[C@@H]1NC(=O)[C@H]2C[C@@H](C(=O)NCCCCCC[N+](C)(C)C)[C@@H](c3cccc(OCCO)c3)N2C1=O,0.627,0.614,0.207,0.77,1.4,1.9,-1.12,1.39,0.656,0.692 (inactive)
Cc1ccc([C@H]2C(C(=O)O)=C[C@@H](C)N2S(=O)(=O)c2ccc(C)cc2)cc1,1.72,1.14,1.96,-1.29,-0.742,-1.16,-0.321,-1.15,1.32,0.467 (inactive)
O=C(CS)NCCCCCCNC(=O)[C@H]1C[C@H]2C(=O)N3CCC[C@H]3C(=O)N2[C@H]1c1cccc(OCCO)c1,1.7,1.23,0.615,0.0353,1.28,1.19,-0.145,0.731,0.658,-0.135 (inactive)
O=c1oc(-c2ccccc2)nc2cc(Br)ccc12,0.118,0.71,0.704,0.481,0.405,0.671,0.112,0.585,0.466,-9.5 (active)
CCCCC(O)C1C=CC2C(=O)N(C3CCCCC3)C(=O)C2N1Nc1ccc(OC)cc1 (stereo not given),0.17,1.2,0.601,0.733,1.19,-0.0692,0.191,0.496,1.14,1.06 (inactive)
C=C[C@H](C)[C@@H](O)c1ccc(O)c2ccccc12,1.25,-0.655,-0.432,-0.407,1.05,0.944,-0.401,0.246,0.545,-0.322 (inactive)
COC(=O)C(CC#Cc1ccc2c(c1)[C@]1(C(=O)N2)[C@H](C(=O)NC[C@H](O)c2ccccc2)[C@H]2C(=O)O[C@H](c3ccccc3)[C@H](c3ccccc3)N2[C@@H]1c1ccc(OCCO)cc1)C(=O)OC,1.5,1.21,0.538,0.957,1.25,0.937,-1.32,1.69,1.21,-1.83 (inactive)
O=C1O[C@H](c2ccccc2)[C@H](c2ccccc2)N2[C@H]1[C@@H](C(=O)Nc1nc3ccccc3s1)[C@]1(C(=O)Nc3ccccc31)[C@H]2c1ccc(O)cc1,0.156,1.24,0.19,0.921,1.32,1.47,-2.12,1.08,0.705,-0.647 (inactive)
[N-]=[N+]=Nc1ccccc1[C@H]1OC(c2ccc(OCCCO)cc2)=N[C@@]1(CCS(=O)(=O)c1ccccc1)C(=O)O,1.2,0.478,0.042,0.773,0.395,0.174,-1.72,-0.782,0.85,-12.4 (active)
[N-]=[N+]=NCc1ccccc1C[C@@]1(C(=O)N2CCOCC2)N=C(c2ccc(OCCCO)cc2)O[C@@H]1c1ccccc1CN=[N+]=[N-],3.09,1.25,0.829,0.978,1.05,0.684,0.74,0.365,1.3,-0.832 (inactive)
COCCOC(=O)N1C(=O)[C@@]2(c3ccccc31)[C@H](C(=O)NC[C@H](O)c1ccccc1)[C@H]1C(=O)O[C@H](c3ccccc3)[C@H](c3ccccc3)N1[C@@H]2c1ccc(OCCO)cc1,0.791,1.15,0.367,0.715,1.47,1.77,-0.542,1.58,0.387,0.888 (inactive)
CC(C)C[C@@H]1NC(=O)[C@H]2C[C@@H](C(=O)NCCCCCNC(=O)CS)[C@@H](c3cccc(OCCO)c3)N2C1=O,2.41,1.21,0.603,0.374,1.44,1.7,-0.628,1.35,0.195,-1.15 (inactive)
C=C(C(=O)CC[C@H](OC(C)=O)c1ccc(OCCO)cc1)C(C)C,0.772,-0.02,-0.381,0.711,1.4,0.911,-0.217,1.45,0.0674,-0.503 (inactive)
COCC(=C=CC[C@@H](O)c1ccc(CO)o1)CCO,-0.145,0.114,-0.29,-0.23,1.24,0.958,-0.0212,1.24,0.43,-0.877 (inactive)
COC(=O)[C@@]1(Cc2ccc(OC)cc2)[C@H]2c3cc(C(=O)N4CCCC4)n(Cc4cc(F)cc5c4OCOC5)c3C[C@H]2CN1C(=O)c1ccccc1,-0.642,1.2,0.993,-0.18,0.0448,-0.873,0.64,-0.394,0.0908,0.0222 (inactive)
C=CCOC(=O)[C@H]1[C@@H]2C(=O)O[C@@H](c3ccccc3)[C@@H](c3ccccc3)N2[C@@H](c2ccc(OCCOC(=O)[C@@H]3C[C@@H]4C(=O)NCC(=O)N4[C@@H]3c3ccc(O)cc3)cc2)[C@]12C(=O)Nc1ccccc12,1.56,1.19,0.564,0.478,1.35,1.72,-1.43,1.18,-0.233,-2.56 (inactive)
CC(C)CNC(=O)[C@@H]1c2ccccc2C(=O)N(Cc2cc(C(F)(F)F)cc(C(F)(F)F)c2)[C@H]1c1ccc(CO)cc1,-0.137,-0.569,0.093,-0.419,-0.137,-0.124,0.157,-0.851,0.204,-0.975 (inactive)

Compound,composite z-score [1],composite z-score [2],composite z-score [3],composite z-score [4],composite z-score [5],composite z-score [6],z-score [7],composite z-score (Lefty1),composite z-score [8],z-score [9]
CCOC(=O)C[C@H]1[C@H](OC(=O)Cc2ccc3c(c2)OCO3)[C@@H](NC(=O)C2CCCCC2)c2cc(OCCCO)ccc2N1C(=O)Cc1ccc(OC)cc1,0.135,0.807,0.673,0.66,0.139,0.221,2.5,0.333,0.0679,-1.27 (inactive)
O=C1O[C@H](c2ccccc2)[C@H](c2ccccc2)N2[C@H]1[C@@H](C(=O)N1CCN(c3ncccn3)CC1)[C@]1(C(=O)Nc3ccccc31)[C@H]2c1ccc(OCCO)cc1,1.39,1.19,0.429,-0.206,1.34,1.43,-0.442,1.12,0.0522,0.546 (inactive)
C=CC(=C)C1=CCO[C@@H]1[C@H]1CCCN1S(=O)(=O)c1ccccc1[N+](=O)[O-],0.2,0.25,-0.318,0.802,0.976,0.174,-0.295,0.767,0.241,0.0352 (inactive)
CC(C)Cc1ccc(CN2CC[C@@H](NS(=O)(=O)c3ccccc3)C2)cc1,0.441,-0.593,-0.0553,-1.02,0.797,-0.0321,-0.641,0.477,-0.654,0.826 (inactive)
CC(C)=CCCC(C)=CC(O)C1C=CC2C(=O)N(c3ccccc3)C(=O)C2N1Nc1ccccc1 (stereo not given),1.79,1.18,0.63,1.01,1.14,0.227,-0.773,0.16,1.3,0.0145 (inactive)
[N-]=[N+]=NCc1ccccc1C[C@]1(C(=O)O)N=C(c2ccc(OCCCO)cc2)O[C@H]1c1ccccc1,1.29,1.13,0.165,0.687,0.0944,0.87,0.0539,-1.43,1.2,0.414 (inactive)
CC(C)OC(=O)CC(=O)CC(O)c1ccc(C#N)cc1 (stereo not given),0.548,1.14,0.762,1.04,-0.337,-0.581,0.409,-0.783,0.731,0.902 (inactive)
N#Cc1ccc(NN2C(C(O)C3CCCCC3)C=CC3C(=O)N(c4ccccc4)C(=O)C32)cc1 (stereo not given),0.422,1.27,0.533,1.03,1.27,-0.252,-0.309,0.058,0.847,-0.394 (inactive)
C[C@H]1NC(=O)[C@H](Cc2ccccc2)NC(=O)[C@@]23C(=O)N[C@@H](Cc4ccccc4)C2[C@H](C)[C@@]2(C)O[C@H]2C3/C=C/C/C=C\CNC1=O (stereo not given in full),-0.708,-1.27,-0.261,-1.75,0.275,0.0643,0.593,-0.94,-0.585,-0.923 (inactive)
COc1ccc(C(=O)Nc2cccc(CN3C(=O)[C@]4(O[C@H](CC(=O)N5CCC[C@H]5CO)[C@@H]([Si](C)(C)c5ccc(OC)cc5)[C@@H]4C)c4ccccc43)c2)cc1,1.22,1.15,0.407,0.634,1.03,1.33,-0.407,0.728,0.595,-0.895 (inactive)
CC(C)NC(=O)[C@@]1(Cc2ccccc2I)c2ccccc2C(=O)N(Cc2ccccc2)[C@H]1c1ccc(CO)cc1,3.2,1.19,1.05,0.387,1.29,1.07,0.188,1.19,0.131,0.277 (inactive)
COc1ccc(C(O)C2C=CC3C(=O)NC(=O)C3N2Nc2ccccn2)cc1OCc1ccccc1 (stereo not given),0.834,0.502,-0.0511,0.816,-0.101,-1.37,1.73,-0.168,0.532,0.24 (inactive)
COC(=O)[C@@]1(Cc2ccccc2)[C@H]2c3cc(C(=O)N4CCCC4)n(C)c3C[C@H]2CN1C(=O)c1ccccc1,1.95,0.762,1.73,1.03,0.725,-0.915,0.244,-0.0781,1.06,0.271 (inactive)
O=C1C[C@]2(c3ccc([N+](=O)[O-])cc3)C(=O)N(CC(F)(F)F)c3cc(CO)ccc3[C@H]2N1CC12CC3CC(CC(C3)C1)C2,-0.239,-0.369,0.0419,-1.16,0.77,0.0808,0.297,0.551,0.122,1.09 (inactive)
CN(C)C(=O)[C@]1(CCC(=O)OC(C)(C)C)N=C(c2ccc(OCCCO)cc2)O[C@@H]1c1ccccc1N=[N+]=[N-],0.128,1.3,0.383,0.996,1.25,0.347,0.752,-0.037,1.15,-7.84 (inactive)
O=C1O[C@@H](c2ccccc2)[C@@H](c2ccccc2)N2[C@@H](c3ccc(OCCO)cc3)[C@]3(C(=O)Nc4ccc(C#CC5=CCCCC5)cc43)[C@@H](C(=O)O)[C@H]12,1.42,1.01,1.31,0.865,0.878,0.34,-2.48,0.46,0.997,-6.59 (inactive)
